ChEMBL document CHEMBL1961873, “Compounds: GSK PKIS; Assays: Nanosyn kinase panel” (2012)

Key:
[1] = tested on: Tyrosine-protein kinase ABL1 (Homo sapiens), P00519 [T315I]; conditions: at 1 µM
[2] = tested on: Tyrosine-protein kinase ABL1 (Homo sapiens), P00519 [Y253F]; conditions: at 0.1 µM
[3] = tested on: Tyrosine-protein kinase ABL1 (Homo sapiens), P00519 [Y253F]; conditions: at 1 µM
[4] = biological target: Tyrosine-protein kinase ABL1 (Homo sapiens) (UniProt P00519); conditions: at 0.1 µM
[5] = biological target: Tyrosine-protein kinase ABL1 (Homo sapiens) (UniProt P00519); conditions: at 1 µM
[6] = biological target: ALK tyrosine kinase receptor (Homo sapiens) (UniProt Q9UM73); conditions: at 0.1 µM
[7] = biological target: ALK tyrosine kinase receptor (Homo sapiens) (UniProt Q9UM73); conditions: at 1 µM
[8] = biological target: Tyrosine-protein kinase ABL2 (Homo sapiens) (UniProt P42684); conditions: at 0.1 µM
[9] = biological target: Tyrosine-protein kinase ABL2 (Homo sapiens) (UniProt P42684); conditions: at 1 µM
[10] = biological target: Tyrosine-protein kinase receptor UFO (Homo sapiens) (UniProt P30530); conditions: at 0.1 µM;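 also: values are mean percent inhibition of AXL from the GSK PKIS screen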
Sequence of Tyrosine-protein kinase receptor UFO (Homo sapiens) (P30530 whole entry): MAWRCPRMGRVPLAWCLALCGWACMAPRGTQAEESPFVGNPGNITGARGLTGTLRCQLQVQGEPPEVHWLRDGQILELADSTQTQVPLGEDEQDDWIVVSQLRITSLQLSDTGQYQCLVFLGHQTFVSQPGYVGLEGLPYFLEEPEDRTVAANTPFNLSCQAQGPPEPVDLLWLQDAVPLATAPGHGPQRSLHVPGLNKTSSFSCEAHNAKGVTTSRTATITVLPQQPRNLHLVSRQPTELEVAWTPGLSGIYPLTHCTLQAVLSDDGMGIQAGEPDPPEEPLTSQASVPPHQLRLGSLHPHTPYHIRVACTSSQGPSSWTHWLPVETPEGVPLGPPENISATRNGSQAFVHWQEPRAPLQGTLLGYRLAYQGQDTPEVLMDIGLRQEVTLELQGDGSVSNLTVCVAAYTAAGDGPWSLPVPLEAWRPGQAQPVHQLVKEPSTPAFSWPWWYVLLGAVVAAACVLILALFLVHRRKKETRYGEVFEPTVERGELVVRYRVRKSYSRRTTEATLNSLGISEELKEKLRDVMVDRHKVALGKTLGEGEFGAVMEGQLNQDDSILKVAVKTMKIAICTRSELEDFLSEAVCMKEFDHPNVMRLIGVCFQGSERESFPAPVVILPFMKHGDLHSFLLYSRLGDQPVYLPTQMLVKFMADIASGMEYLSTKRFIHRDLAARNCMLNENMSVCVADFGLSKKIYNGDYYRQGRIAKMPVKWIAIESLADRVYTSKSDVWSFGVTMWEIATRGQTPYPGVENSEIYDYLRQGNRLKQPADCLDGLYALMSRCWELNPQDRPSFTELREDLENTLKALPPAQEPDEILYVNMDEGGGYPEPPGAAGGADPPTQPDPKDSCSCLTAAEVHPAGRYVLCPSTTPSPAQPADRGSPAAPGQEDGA

Sequence of Tyrosine-protein kinase ABL2 (Homo sapiens) (P42684 whole entry): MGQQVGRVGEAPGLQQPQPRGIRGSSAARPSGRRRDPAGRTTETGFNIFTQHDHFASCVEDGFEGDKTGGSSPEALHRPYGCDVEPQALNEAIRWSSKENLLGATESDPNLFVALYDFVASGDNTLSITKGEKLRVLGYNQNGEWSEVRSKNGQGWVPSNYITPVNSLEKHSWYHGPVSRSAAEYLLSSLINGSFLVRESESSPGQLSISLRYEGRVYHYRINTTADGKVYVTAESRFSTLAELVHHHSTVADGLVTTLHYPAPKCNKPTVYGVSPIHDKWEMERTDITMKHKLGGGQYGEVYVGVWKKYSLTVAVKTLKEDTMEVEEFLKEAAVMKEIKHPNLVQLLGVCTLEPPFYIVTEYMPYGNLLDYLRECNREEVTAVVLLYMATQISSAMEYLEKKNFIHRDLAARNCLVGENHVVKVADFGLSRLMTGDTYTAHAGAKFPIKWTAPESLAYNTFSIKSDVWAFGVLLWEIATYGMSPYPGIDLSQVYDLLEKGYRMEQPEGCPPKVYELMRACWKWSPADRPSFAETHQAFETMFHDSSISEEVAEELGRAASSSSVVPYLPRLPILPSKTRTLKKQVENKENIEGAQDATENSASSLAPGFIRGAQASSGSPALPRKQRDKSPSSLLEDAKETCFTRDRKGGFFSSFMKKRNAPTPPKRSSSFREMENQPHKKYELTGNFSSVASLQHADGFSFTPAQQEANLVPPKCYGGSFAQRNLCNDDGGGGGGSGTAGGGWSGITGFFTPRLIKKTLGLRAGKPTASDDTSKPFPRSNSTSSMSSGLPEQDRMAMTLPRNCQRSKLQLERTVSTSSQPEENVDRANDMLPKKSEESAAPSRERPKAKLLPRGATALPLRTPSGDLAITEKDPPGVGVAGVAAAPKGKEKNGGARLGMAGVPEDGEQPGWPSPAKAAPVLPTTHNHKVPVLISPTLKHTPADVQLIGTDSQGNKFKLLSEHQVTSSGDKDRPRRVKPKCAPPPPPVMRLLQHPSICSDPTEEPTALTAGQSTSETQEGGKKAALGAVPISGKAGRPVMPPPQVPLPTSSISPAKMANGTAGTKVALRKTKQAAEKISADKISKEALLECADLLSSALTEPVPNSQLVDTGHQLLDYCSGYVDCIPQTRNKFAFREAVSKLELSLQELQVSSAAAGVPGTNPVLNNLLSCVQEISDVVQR
Sequence of ALK tyrosine kinase receptor (Homo sapiens) (Q9UM73 19-1620 limits assumed): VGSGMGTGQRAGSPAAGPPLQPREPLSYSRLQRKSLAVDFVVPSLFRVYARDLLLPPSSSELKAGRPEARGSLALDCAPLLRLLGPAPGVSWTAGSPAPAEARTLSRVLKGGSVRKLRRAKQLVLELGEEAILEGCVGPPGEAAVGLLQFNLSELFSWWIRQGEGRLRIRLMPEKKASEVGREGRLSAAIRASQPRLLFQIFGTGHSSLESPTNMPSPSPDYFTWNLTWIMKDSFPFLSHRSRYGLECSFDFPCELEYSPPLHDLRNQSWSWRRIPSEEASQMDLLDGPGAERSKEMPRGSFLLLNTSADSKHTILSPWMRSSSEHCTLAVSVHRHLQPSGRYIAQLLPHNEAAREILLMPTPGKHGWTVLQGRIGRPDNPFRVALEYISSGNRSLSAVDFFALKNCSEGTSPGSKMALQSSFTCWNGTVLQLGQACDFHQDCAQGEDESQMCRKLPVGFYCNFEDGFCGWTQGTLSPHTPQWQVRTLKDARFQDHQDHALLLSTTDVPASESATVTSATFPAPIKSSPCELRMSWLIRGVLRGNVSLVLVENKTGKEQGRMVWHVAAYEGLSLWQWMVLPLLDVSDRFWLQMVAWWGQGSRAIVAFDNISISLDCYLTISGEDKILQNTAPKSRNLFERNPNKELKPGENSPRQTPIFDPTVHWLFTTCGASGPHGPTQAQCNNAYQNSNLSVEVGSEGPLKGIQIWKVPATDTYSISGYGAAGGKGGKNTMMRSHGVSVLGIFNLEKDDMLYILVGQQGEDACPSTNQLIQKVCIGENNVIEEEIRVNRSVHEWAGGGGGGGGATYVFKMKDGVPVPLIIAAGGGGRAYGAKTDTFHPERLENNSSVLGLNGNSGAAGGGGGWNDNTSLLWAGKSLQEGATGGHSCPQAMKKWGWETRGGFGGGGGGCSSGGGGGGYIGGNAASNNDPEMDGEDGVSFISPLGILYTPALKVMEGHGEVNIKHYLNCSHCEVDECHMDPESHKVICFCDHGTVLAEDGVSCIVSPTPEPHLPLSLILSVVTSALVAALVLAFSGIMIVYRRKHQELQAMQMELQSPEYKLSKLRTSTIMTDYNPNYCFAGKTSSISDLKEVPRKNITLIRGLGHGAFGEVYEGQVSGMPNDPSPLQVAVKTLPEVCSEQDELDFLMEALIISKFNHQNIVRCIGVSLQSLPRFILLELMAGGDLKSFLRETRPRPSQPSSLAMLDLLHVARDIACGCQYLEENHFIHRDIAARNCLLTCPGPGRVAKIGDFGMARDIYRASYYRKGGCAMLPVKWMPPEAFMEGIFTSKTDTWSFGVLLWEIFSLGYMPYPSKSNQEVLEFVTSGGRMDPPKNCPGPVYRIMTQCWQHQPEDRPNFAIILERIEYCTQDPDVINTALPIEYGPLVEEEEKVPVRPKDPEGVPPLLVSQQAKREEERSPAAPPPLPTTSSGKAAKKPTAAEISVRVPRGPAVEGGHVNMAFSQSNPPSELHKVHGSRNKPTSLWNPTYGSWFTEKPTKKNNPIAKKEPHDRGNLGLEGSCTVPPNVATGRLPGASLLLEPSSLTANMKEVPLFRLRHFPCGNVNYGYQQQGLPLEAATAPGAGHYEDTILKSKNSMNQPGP

SMILES	inhibition [1]	inhibition [2]	inhibition [3]	inhibition [4]	inhibition [5]	inhibition [6]	inhibition [7]	inhibition [8]	inhibition [9]	inhibition [10]
CS(=O)(=O)CCN(CC#N)Cc1ccc(-c2ccc3ncnc(Nc4ccc(OCc5cccc(F)c5)c(Cl)c4)c3c2)o1	-0.34%	2.36%	1.9%	-2.3%	-2.95%	-2.83%	-0.48%	-2.62%	-1.72%	-6.1%
Nc1nc(-c2ccc3c(c2)C(=Cc2cc(Br)c(O)c(Br)c2)C(=O)N3)cs1	1.95%	-2.03%	7.8%	0.56%	12.7%	-1.31%	1.3%	0.45%	9.86%	0.81%
N#Cc1c(NC(=O)c2cccc3ccccc23)sc2c1CCCC2	3.27%	5.89%	5.73%	2.91%	9.14%	2.92%	2.25%	3.88%	9.55%	-4.77%
COc1cc2ncn(-c3cc(O[C@H](C)c4ccccc4Cl)c(C(N)=O)s3)c2cc1OC	57.9%	11.5%	47.1%	7.25%	47.2%	4.18%	19%	4.99%	37.2%	-0.27%
CS(=O)(=O)CCNCc1nc(-c2ccc3ncnc(Nc4ccc(F)c(Cl)c4)c3c2)cs1	6.43%	1.82%	18.3%	3.89%	18.2%	0.89%	3.6%	4.58%	9.66%	0.38%
CCn1c(-c2nonc2N)nc2c(N3CCCC3)nccc21	0.72%	-1.15%	2.07%	-1.74%	0.66%	-1.38%	-2.28%	0.18%	7.36%	0.14%
COc1ccc(-c2ccncc2)cc1C(N)=O	2.08%	4.84%	2.94%	4.11%	5.76%	3.85%	6.43%	3.92%	4.08%	-7.91%
COc1cc2c(cc1Nc1nc(N3CCc4ccccc43)c3cc[nH]c3n1)N(C(=O)CN(C)C)CC2	-1.44%	1.21%	3.71%	2.76%	7.27%	90%	85.3%	2.02%	5.11%	3.85%
COc1ccc(COc2ccc(Cc3cnc(N)nc3N)cc2OC)cc1	-2.04%	3.15%	0.75%	3.16%	7.34%	-0.54%	0.01%	3.27%	5.98%	4.25%
COC(=O)Nc1nc2cc(Oc3cccc(NC(=O)Nc4cc(C(F)(F)F)ccc4F)c3)ccc2[nH]1	12.6%	5.16%	19.8%	0.82%	24.6%	-1%	0.13%	4.08%	41.3%	-0.41%
COc1ccc(-c2nn3ncccc3c2-c2ccnc(Nc3ccc(Cl)c(C(F)(F)F)c3)n2)cc1	4.57%	2.03%	6.35%	2.26%	10.3%	1.83%	2.05%	2.64%	9.44%	-2.69%
COc1cc2ncn(-c3cc(OCc4ccccc4C(F)(F)F)c(C(N)=O)s3)c2cc1OC	14%	5.48%	19.4%	2.17%	17.9%	0.14%	5.04%	2.15%	13.2%	-8.08%
Fc1cccc(COc2ccc(Nc3ncnc4cc(-c5ccc[nH]5)sc34)cc2Cl)c1	5.41%	3.92%	8.02%	0.53%	10.7%	-2.31%	2.96%	3.02%	9.41%	-2.49%
O=C1NC(=O)C(c2ccc(Cl)cc2)=C1Nc1ccc(Cl)c(C(=O)O)c1	3%	2.01%	0.85%	-0.85%	7.52%	-2.28%	-1.12%	-0.74%	7.37%	2.69%
COc1cc(C=NNc2ncnc3c2cnn3-c2ccccc2)ccc1O	82.1%	43.3%	86.6%	23.4%	73.7%	2.44%	6.69%	11.6%	71.5%	-1.48%
Cc1ccc(NC(=O)c2ccnc(N3CCCC3)c2)cc1-c1ccc(C(=O)NCC2CC2)cc1	2.61%	2.64%	3.85%	-0.85%	4.81%	0.36%	5.33%	-0.85%	7.46%	-7.11%
CCn1c(-c2nonc2N)nc2c(C#CC(C)(C)O)nc(OC[C@@H](N)c3ccccc3)cc21	3.35%	0.12%	2.98%	7.72%	10.1%	-0.2%	10.2%	5.61%	1.83%	2.41%

SMILES	inhibition [1]	inhibition [2]	inhibition [3]	inhibition [4]	inhibition [5]	inhibition [6]	inhibition [7]	inhibition [8]	inhibition [9]	inhibition [10]
CNC(=O)c1cncc(/C=C/c2c(Cl)cccc2Cl)c1	4.22%	12.5%	54.5%	8.37%	40.5%	6%	9.12%	7.46%	35.7%	-6.04%
CCn1c(-c2nonc2N)nc2ccncc21	-0.3%	-0.36%	1.17%	1.53%	3.89%	1.59%	1.87%	2.85%	-1.97%	-1.17%
NS(=O)(=O)c1ccc(N/N=C2\C(=O)Nc3ccc(C(=O)NCCc4c[nH]cn4)cc32)cc1	11.6%	3.56%	12.1%	5.35%	15.3%	3.67%	12.9%	4.29%	9.57%	-2.52%
Cc1cccc(-c2n[nH]cc2-c2ccc3ncccc3n2)n1	2.07%	3.03%	25.9%	5.29%	37.2%	2.05%	0.57%	3.75%	8%	-0.81%
CS(=O)(=O)CCNCc1ccc(-c2ccc3ncnc(Nc4ccc(OCc5ccccc5)c(Cl)c4)c3c2)o1	2.14%	0.5%	1.92%	0.58%	3.7%	1.08%	4.89%	0.92%	5.67%	0.79%
COc1ccc(-c2coc3ncnc(N)c23)cc1	2.72%	4.98%	10.8%	3.7%	12%	4.4%	3.97%	3.42%	8.31%	-5.99%
COc1cccc(-n2ncc3c(N/N=C/c4cccc(F)c4)ncnc32)c1	51.8%	57.7%	89.2%	12%	69.3%	-1.54%	-1.21%	3.52%	52.4%	-2.89%
COc1ccccc1Nc1ncc(-c2ccccc2)o1	5.84%	4.71%	13.7%	8.63%	14.1%	4.54%	9.47%	7.08%	11.2%	-6.45%
CCn1c(-c2nonc2N)nc2cncc(C(=O)N3CC[C@H](N)C3)c21	3.27%	2.94%	3.51%	4.28%	4.33%	3.95%	3.52%	5.33%	7.29%	-5.66%
NS(=O)(=O)c1cccc(-c2ccc3c(NC(=O)C4CC4)n[nH]c3c2)c1	25.3%	2.68%	27%	-0.29%	20.5%	-1.84%	-1.06%	-1.16%	1.08%	1.32%
CCn1c(-c2nonc2N)nc2cnc(Oc3cccc(NC(=O)c4ccc(OCCN5CCOCC5)cc4)c3)cc21	4.26%	5.27%	4.41%	3.37%	11.1%	1.15%	3.72%	4.56%	7.99%	-6.28%
Nc1ncnc2occ(-c3ccc(NC(=O)Nc4cccc(C(F)(F)F)c4)cc3)c12	89.2%	12.3%	48.2%	16.1%	55.8%	6.2%	21.8%	33.6%	64.7%	
CCc1cccc(NC(=O)Nc2ccc(Oc3ccc4nc(NC(=O)OC)[nH]c4c3)cc2)c1	51.3%	18.3%	26.6%	7.41%	23.8%	1.34%	3.68%	14.8%	44.8%	9.63%
CN(C)c1cc2c(Nc3ccc4nc(Cc5ccccc5)[nH]c4c3)ncnc2cn1	4.5%	4.02%	6.17%	5.47%	9.51%	4.99%	4.24%	4.28%	7.06%	-8.08%
Cc1nn(C)c2cc(N(C)c3ccnc(Nc4cccc(S(N)(=O)=O)c4)n3)ccc12	68.1%	45.3%	84.5%	28.3%	74.9%	3.45%	19.2%	30.2%	74.4%	-2.86%
CS(=O)(=O)Nc1ccc(N/C=C2\C(=O)Nc3ccccc32)cc1	18.3%	-0.43%	12%	-0.3%	11%	-2.22%	5.88%	0.2%	8.69%	2.95%
CCn1c(-c2nonc2N)nc2cncc(C(=O)N3CCNCC3)c21	1.77%	2.95%	5.17%	3.16%	3.28%	3.59%	5.18%	1.81%	4.42%	-7.98%
